# Assay results from PubChem BioAssay.
# Records with an inconclusive call do not appear. Activity calls are given as the source filed them. Unless noted, how the calls were made is not given here.
# What was measured:
# [1] = target: ATP-dependent translocase ABCB1 (Homo sapiens) (UniProt P08183); assay: MDR1 (ABCB1) efflux transporter inhibition, cell-based (AID 377; in the data active means fluorescence slope change above about 50%); settings: MDR1-expressing cells, fluorescent substrate accumulation slope; stronger effect = higher value; concentration not given here
# Sequence of ATP-dependent translocase ABCB1 (Homo sapiens) (P08183 whole entry, looked up): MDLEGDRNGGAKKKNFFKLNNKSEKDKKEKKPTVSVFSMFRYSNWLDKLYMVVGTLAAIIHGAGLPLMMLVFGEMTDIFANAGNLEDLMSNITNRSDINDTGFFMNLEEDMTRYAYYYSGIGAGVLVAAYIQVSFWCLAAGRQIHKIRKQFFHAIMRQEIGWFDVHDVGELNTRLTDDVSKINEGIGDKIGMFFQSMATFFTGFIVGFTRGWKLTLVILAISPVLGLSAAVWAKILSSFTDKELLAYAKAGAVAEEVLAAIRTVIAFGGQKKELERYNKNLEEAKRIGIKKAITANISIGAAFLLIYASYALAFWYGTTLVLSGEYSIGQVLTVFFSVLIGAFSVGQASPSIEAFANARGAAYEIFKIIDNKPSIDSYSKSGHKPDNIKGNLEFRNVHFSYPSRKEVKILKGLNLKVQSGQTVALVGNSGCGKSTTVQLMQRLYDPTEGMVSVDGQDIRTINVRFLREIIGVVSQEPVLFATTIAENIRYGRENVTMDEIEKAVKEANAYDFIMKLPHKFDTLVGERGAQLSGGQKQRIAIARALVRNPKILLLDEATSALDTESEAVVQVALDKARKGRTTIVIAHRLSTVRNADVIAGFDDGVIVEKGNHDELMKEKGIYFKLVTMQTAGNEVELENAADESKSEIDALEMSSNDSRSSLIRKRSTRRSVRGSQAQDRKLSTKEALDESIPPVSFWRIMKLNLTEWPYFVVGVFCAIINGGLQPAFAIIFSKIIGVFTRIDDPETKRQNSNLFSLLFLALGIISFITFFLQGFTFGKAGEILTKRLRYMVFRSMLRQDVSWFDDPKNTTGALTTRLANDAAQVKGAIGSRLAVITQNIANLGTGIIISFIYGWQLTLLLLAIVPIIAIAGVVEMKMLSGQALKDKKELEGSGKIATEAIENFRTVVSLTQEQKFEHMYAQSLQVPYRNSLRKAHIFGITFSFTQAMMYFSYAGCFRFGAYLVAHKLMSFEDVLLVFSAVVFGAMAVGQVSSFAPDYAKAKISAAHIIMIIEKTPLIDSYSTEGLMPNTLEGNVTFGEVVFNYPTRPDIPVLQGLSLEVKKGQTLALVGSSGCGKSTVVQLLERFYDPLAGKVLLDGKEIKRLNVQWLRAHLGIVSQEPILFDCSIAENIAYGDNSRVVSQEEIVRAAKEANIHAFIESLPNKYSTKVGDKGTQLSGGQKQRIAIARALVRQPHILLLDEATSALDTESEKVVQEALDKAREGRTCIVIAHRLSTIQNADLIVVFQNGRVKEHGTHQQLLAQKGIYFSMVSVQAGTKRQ
# [2] = tested on: Hepatitis C virus NS3 helicase; assay: HCV NS3 helicase inhibitors, primary screen, biochemical, fluorescence polarization, LOPAC1280 library (AID 687035; in the data active means inhibition above about 37%); settings: Purified HCV NS3 helicase, Cy5-dT15 ssDNA binding fluorescence polarization; stronger effect = higher value; concentration not given here
# [3] = Cy5 fluorescence quenching or enhancement artefacts, artefact control for HCV NS3 helicase inhibitor project, biochemical, LOPAC1280 (AID 687037); settings: Cy5-DNA-NS3h complex fluorescence interference counterscreen
# [4] = LFS_MB_P medulloblastoma growth inhibition, cell-based, chromothripsis tumors, cisplatin or BGB combos (AID 1671449; in the data active means inhibition above about 80%;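 further: cells exposed for 96 hours; 0% = vehicle DMSO and 100% = killing by high DMSO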); settings: LFS_MB_P medulloblastoma cells
# [5] = HDN33 neuroblastoma growth inhibition, cell-based, chromothripsis tumors, cisplatin or BGB combos (AID 1671450; in the data active means inhibition above about 80%;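 further: cells exposed to compound for four days; 0% = vehicle DMSO and 100% = cell killing by high DMSO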); settings: HDN33 neuroblastoma cells, stronger effect = higher value
# [6] = ICB984 medulloblastoma cell growth inhibition, synergistic combos for chromothripsis tumors, cisplatin or BGB combos (AID 1671451); settings: ICB984 medulloblastoma cells, drug combinations, stronger effect = higher value;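 further: cells exposed for 96 hours before readout; 0% = vehicle DMSO and 100% = killing by high DMSO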
# [7] = HTB85 osteosarcoma cell growth inhibition, synergistic combos for chromothripsis tumors, BGB or cisplatin IC20 combos (AID 1671453; in the data active means inhibition above about 80%;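 further: cells exposed for 96 hours before readout; 0% = vehicle DMSO and 100% = high DMSO killing control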); settings: HTB85 osteosarcoma cells, drug combinations, stronger effect = higher value
# [8] = MDA-MB-436 breast carcinoma cell growth inhibition, synergistic combos for chromothripsis tumors, BGB or cisplatin combos (AID 1671458); settings: MDA-MB-436 breast carcinoma growth inhibition, drug combinations, stronger effect = higher value;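 further: cells exposed for 96 hours; 0% = vehicle DMSO and 100% = killing by high DMSO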
# [9] = growth inhibition of BT084 medulloblastoma cells, cell-based, ICGC_MB145, cisplatin and BGB IC40 combos (AID 1671461; in the data active means inhibition above about 80%;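 further: cells exposed to drugs for 96 hours; 0% = vehicle DMSO and 100% = high DMSO full killing control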); settings: drug combinations, stronger effect = higher value
# [10] = growth inhibition of RCMB18 medulloblastoma cells, cell-based, cisplatin and BGB IC40 combos (AID 1671462; in the data active means inhibition above about 80%;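 further: cells exposed to compound for four days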); settings: stronger effect = higher value
# [11] = growth inhibition of CRL1545 osteosarcoma cells, cell-based, cisplatin and BGB IC20 combos (AID 1671464; in the data active means inhibition above about 80%;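 further: cells exposed to compound for 96 hours before readout; 0% = vehicle DMSO and 100% = high DMSO killing control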); settings: stronger effect = higher value
# [12] = measured here: with BGB IC20 combination, at 0.5 µM
# [13] = measured here: with cisplatin IC20 combination, at 0.5 µM
smiles,measurement,setting,value
Oc1cc(O)c2c(c1)O[C@H](c1ccc(O)c(O)c1)[C@@H](O)C2,fluorescence slope change,[1],16.4% (inactive)
same,inhibition,[2],0% (inactive)
same,fluorescence ratio (interference),[3],1 (inactive)
NC1(C(=O)O)CC1,inhibition,[2],-2% (inactive)
same,fluorescence ratio (interference),[3],1 (inactive)
NCCCS(=O)(=O)O,inhibition,[2],-1% (inactive)
same,fluorescence ratio (interference),[3],1 (inactive)
NCCCCN,inhibition,[2],-3% (inactive)
same,fluorescence ratio (interference),[3],0.9 (inactive)
N[C@@H](Cc1cc(I)c(Oc2ccc(O)c(I)c2)c(I)c1)C(=O)O,fluorescence slope change,[1],18.7% (inactive)
Cc1cc(C(C)(C)CC(C)(C)C)ccc1OCCOCC[N+](C)(C)Cc1ccccc1,fluorescence slope change,[1],152% (active)
COc1c2ccoc2cc2oc(=O)ccc12,inhibition,"[4]; at 0.5 µM, stronger effect = higher value",-22.9% (inactive)
same,inhibition,"[4]; measured here: combination with BGB IC20, at 0.005 µM",-15%
same,inhibition,"[4]; measured here: combination with BGB IC40, at 0.005 µM",-30%
same,inhibition,"[4]; measured here: combination with BGB IC40, at 0.05 µM",3.17%
same,inhibition,"[4]; measured here: combination with cisplatin, at 0.5 µM, stronger effect = higher value",-36.3%
same,inhibition,"[4]; measured here: combination with cisplatin, at 5 µM, stronger effect = higher value",-26.9%
same,inhibition,"[5]; BGB combo, at 5 µM",-4.43%
same,inhibition,[5]; at 0.5 µM,-1.51% (inactive)
same,inhibition,"[5]; cisplatin combo, at 5 µM",-17.2%
same,inhibition,[5]; [12],5%
same,inhibition,[5]; [13],1.07%
same,inhibition,"[5]; single agent, at 5 µM",-13.4%
same,inhibition,"[6]; BGB IC20 combo, at 0.005 µM",-7.99%
same,inhibition,"[6]; BGB IC40 combo, at 0.005 µM",-11.7%
same,inhibition,"[6]; BGB IC40 combo, at 0.05 µM",-24.6%
same,inhibition,[6]; at 0.5 µM,-24.1% (inactive)
same,inhibition,"[6]; cisplatin combo, at 0.05 µM",-24.6%
same,inhibition,"[6]; cisplatin combo, at 0.5 µM",-26.9%
same,inhibition,"[6]; cisplatin combo, at 5 µM",-4.96%
same,inhibition,"[6]; measured here: 5 uM single agent, at 5 µM",-16.8%
same,inhibition,[7]; at 0.5 µM,-23.4% (inactive)
same,inhibition,"[7]; measured here: with BGB IC20, at 0.5 µM",-60.7%
same,inhibition,"[7]; measured here: with BGB IC20, at 5 µM",-19.3%
same,inhibition,"[7]; measured here: with cisplatin IC20, at 0.5 µM",-7.94%
same,inhibition,"[7]; measured here: with cisplatin IC20, at 5 µM",10.7%
same,inhibition,"[7]; single agent, at 5 µM",-6.82%
same,inhibition,[8]; at 0.5 µM,-22.2% (inactive)
same,inhibition,"[8]; measured here: BGB combination, at 0.5 µM",-22.9%
same,inhibition,"[8]; measured here: BGB combination, at 5 µM",-18.9%
same,inhibition,"[8]; measured here: cisplatin combination, at 0.5 µM",-40%
same,inhibition,"[8]; measured here: cisplatin combination, at 5 µM",-24.1%
same,inhibition,[9]; at 0.5 µM,-16.4% (inactive)
same,inhibition,"[9]; cisplatin combination, at 0.5 µM",-9.55%
same,inhibition,"[9]; cisplatin combination, at 5 µM",-48%
same,inhibition,"[9]; measured here: BGB IC40 combination 0.05 uM, at 0.05 µM",-9.91%
same,inhibition,"[9]; single agent, at 5 µM",-11.1%
same,inhibition,[10]; at 0.5 µM,-11% (inactive)
same,inhibition,"[10]; cisplatin combo, at 5 µM",17.9%
same,inhibition,"[10]; measured here: BGB IC40 combination, at 0.05 µM",-6.4%
same,inhibition,"[10]; measured here: combination with cisplatin, at 0.5 µM",-1.6%
same,inhibition,"[10]; single agent, at 5 µM",-15.2%
same,inhibition,[11]; at 0.5 µM,-17.9% (inactive)
same,inhibition,[11]; [12],-18.6%
same,inhibition,[11]; [13],-17.5%
same,inhibition,"[11]; single agent, at 0.05 µM",-2.38%
same,inhibition,"[11]; single agent, at 5 µM",22.5%
CC(C(=O)O)c1ccc(N2Cc3ccccc3C2=O)cc1 (centres undefined),fluorescence slope change,[1],85.5% (active)
CN1CCc2c(c3ccccc3n2Cc2ccccc2)C1,fluorescence slope change,[1],70.9% (active)
CN[C@H](CC(=O)O)C(=O)O,inhibition,[2],-2% (inactive)
same,fluorescence ratio (interference),[3],1 (inactive)
NCCCCN=C(N)N,fluorescence slope change,[1],53.1% (active)
same,inhibition,[2],1% (inactive)
same,fluorescence ratio (interference),[3],1 (inactive)
NCCSSCCN,inhibition,[2],-2% (inactive)
same,fluorescence ratio (interference),[3],1 (inactive)
NC(=O)CC[C@H](N)C(=O)O,inhibition,[2],-3% (inactive)
same,fluorescence ratio (interference),[3],1 (inactive)
NCCCCC(=O)O,inhibition,[2],-1% (inactive)
same,fluorescence ratio (interference),[3],0.9 (inactive)
COC(=O)[C@H]1[C@H]2C[C@H]3c4[nH]c5ccccc5c4CCN3C[C@H]2CC[C@@H]1O,inhibition,[2],0% (inactive)
same,fluorescence ratio (interference),[3],1 (inactive)
CN(C)CCOC(c1ccccc1)c1ccccc1 (tested in a mixture with another compound),fluorescence slope change,[1],130% (active)
NC(N)=NCCCCN=C(N)N,fluorescence slope change,[1],59.6% (active)
same,inhibition,[2],-3% (inactive)
same,fluorescence ratio (interference),[3],1 (inactive)
Cn1c(=O)c2[nH]c(C3CCCC3)nc2n(C)c1=O,inhibition,[2],-1% (inactive)
same,fluorescence ratio (interference),[3],1 (inactive)
O=C(O)c1cc2cc(F)ccc2[nH]1,inhibition,[2],-2% (inactive)
same,fluorescence ratio (interference),[3],1 (inactive)
COc1cc2c(cc1OC)-c1cc3ccc(OC)c(OC)c3c[n+]1CC2,fluorescence slope change,[1],29.3% (inactive)
CC(CN(C)C)CN1c2ccccc2Sc2ccccc21 (centres undefined),fluorescence slope change,[1],102% (active)
Cn1c(=O)[nH]c2ncn(C)c2c1=O,inhibition,[2],-3% (inactive)
same,fluorescence ratio (interference),[3],1 (inactive)
O=C1OC(=O)C2C3CCC(O3)C12 (centres undefined),inhibition,[2],-2% (inactive)
same,fluorescence ratio (interference),[3],1 (inactive)
CC(C)Cn1c(=O)n(C)c(=O)c2[nH]cnc21,inhibition,[2],-1% (inactive)
same,fluorescence ratio (interference),[3],0.9 (inactive)
CN(C)CCC(c1ccc(Br)cc1)c1ccccn1 (centres undefined),fluorescence slope change,[1],54.4% (active)
same,inhibition,[2],0% (inactive)
same,fluorescence ratio (interference),[3],0.9 (inactive)
CCCCN1CCCCC1C(=O)Nc1c(C)cccc1C (centres undefined),fluorescence slope change,[1],-6% (inactive)
CC(C(=O)O)c1cccc(Oc2ccccc2)c1 (centres undefined),fluorescence slope change,[1],22.2% (inactive)
COc1ccc([C@@H]2CC(=O)c3c(O)cc(O)cc3O2)cc1O,fluorescence slope change,[1],5.5% (inactive)
